# Data from ChEMBL document CHEMBL1961873, “Compounds: GSK PKIS; Assays: Nanosyn kinase panel” (2012).
# How the values were obtained:
# [1] = target: Mast/stem cell growth factor receptor Kit (Homo sapiens) (UniProt P10721); settings: at 1 µM
# [2] = system: Mast/stem cell growth factor receptor Kit (Homo sapiens), P10721 [D816V]; settings: at 0.1 µM
# [3] = system: Mast/stem cell growth factor receptor Kit (Homo sapiens), P10721 [D816V]; settings: at 1 µM
# [4] = system: Mast/stem cell growth factor receptor Kit (Homo sapiens), P10721 [T670I]; settings: at 0.1 µM
# Mast/stem cell growth factor receptor Kit (Homo sapiens), P10721 [T670I], sequence (P10721 whole entry T670I): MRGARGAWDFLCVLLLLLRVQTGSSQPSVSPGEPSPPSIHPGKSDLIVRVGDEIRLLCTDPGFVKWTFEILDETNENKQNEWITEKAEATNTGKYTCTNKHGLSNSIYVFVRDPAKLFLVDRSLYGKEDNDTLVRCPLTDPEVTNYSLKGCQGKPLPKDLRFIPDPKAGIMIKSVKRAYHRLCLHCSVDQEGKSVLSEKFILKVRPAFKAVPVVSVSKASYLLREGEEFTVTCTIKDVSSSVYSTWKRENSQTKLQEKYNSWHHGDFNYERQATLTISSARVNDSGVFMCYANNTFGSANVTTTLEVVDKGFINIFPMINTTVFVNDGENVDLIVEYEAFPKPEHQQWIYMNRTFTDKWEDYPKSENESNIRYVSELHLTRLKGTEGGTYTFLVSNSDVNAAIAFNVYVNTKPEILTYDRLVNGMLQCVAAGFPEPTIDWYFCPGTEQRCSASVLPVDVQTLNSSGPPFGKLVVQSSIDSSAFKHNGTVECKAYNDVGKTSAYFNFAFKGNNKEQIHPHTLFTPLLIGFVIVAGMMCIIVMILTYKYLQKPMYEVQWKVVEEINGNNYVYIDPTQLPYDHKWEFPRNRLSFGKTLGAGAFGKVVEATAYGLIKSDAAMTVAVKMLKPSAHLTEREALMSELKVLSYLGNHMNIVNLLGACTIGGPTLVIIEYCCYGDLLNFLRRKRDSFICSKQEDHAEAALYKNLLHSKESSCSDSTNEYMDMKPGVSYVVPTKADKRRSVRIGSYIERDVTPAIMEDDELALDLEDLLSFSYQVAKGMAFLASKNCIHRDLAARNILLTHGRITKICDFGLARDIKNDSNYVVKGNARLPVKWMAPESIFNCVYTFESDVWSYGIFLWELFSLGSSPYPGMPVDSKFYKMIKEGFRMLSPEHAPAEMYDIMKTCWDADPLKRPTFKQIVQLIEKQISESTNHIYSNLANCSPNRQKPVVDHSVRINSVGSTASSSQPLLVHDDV
# [5] = system: Mast/stem cell growth factor receptor Kit (Homo sapiens), P10721 [T670I]; settings: at 1 µM
# [6] = system: Mast/stem cell growth factor receptor Kit (Homo sapiens), P10721 [V560G]; settings: at 0.1 µM
# Mast/stem cell growth factor receptor Kit (Homo sapiens), P10721 [V560G], sequence (P10721 whole entry V560G): as the sequence (P10721 whole entry T670I) above, with V560G, I670T counted along it
# [7] = system: Mast/stem cell growth factor receptor Kit (Homo sapiens), P10721 [V560G]; settings: at 1 µM
# [8] = target: Tyrosine-protein kinase Lck (Homo sapiens) (UniProt P06239); settings: at 0.1 µM
# Tyrosine-protein kinase Lck (Homo sapiens), sequence (P06239 2-509 limits assumed): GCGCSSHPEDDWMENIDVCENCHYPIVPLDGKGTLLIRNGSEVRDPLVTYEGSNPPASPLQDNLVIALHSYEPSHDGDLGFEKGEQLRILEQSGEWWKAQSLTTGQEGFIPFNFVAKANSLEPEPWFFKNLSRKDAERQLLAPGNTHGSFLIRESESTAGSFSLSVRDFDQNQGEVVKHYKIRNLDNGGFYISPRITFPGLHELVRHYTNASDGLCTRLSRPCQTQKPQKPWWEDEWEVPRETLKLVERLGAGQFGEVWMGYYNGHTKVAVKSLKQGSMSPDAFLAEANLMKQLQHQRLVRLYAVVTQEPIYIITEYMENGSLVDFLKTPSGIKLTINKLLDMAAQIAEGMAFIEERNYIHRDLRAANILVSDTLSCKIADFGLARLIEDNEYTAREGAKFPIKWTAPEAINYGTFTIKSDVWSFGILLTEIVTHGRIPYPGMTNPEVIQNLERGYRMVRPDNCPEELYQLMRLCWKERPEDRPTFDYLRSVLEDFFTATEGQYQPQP
# [9] = target: Tyrosine-protein kinase Lck (Homo sapiens) (UniProt P06239); settings: at 1 µM
# [10] = target: Leukocyte tyrosine kinase receptor (Homo sapiens) (UniProt P29376); settings: at 0.1 µM
# Leukocyte tyrosine kinase receptor (Homo sapiens), sequence (P29376 whole entry): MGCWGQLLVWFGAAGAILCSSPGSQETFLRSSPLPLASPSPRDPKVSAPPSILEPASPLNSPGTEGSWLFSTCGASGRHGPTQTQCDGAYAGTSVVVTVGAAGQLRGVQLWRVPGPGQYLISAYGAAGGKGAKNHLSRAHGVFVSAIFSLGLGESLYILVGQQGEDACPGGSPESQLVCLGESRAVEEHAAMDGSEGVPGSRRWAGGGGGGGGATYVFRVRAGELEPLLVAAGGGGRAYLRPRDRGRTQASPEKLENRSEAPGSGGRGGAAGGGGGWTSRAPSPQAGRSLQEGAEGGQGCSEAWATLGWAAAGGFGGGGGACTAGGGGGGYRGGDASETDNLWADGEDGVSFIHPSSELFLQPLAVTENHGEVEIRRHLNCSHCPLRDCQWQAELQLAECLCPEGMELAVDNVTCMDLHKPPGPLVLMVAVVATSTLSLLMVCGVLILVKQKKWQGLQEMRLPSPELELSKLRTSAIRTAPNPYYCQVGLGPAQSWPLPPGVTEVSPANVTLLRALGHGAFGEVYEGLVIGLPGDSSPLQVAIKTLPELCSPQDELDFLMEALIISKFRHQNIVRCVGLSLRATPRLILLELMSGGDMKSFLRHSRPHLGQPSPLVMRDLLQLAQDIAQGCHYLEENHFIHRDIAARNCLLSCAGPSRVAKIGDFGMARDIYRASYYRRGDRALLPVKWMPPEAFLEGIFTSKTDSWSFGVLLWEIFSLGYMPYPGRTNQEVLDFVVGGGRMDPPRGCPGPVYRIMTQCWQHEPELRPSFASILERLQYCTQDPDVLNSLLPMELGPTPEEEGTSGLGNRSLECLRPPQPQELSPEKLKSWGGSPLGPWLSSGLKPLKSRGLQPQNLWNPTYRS
# [11] = target: Leukocyte tyrosine kinase receptor (Homo sapiens) (UniProt P29376); settings: at 1 µM
# [12] = target: Tyrosine-protein kinase Lyn (Homo sapiens) (UniProt P07948); settings: at 0.1 µM
# Tyrosine-protein kinase Lyn (Homo sapiens), sequence (P07948 2-512 limits assumed): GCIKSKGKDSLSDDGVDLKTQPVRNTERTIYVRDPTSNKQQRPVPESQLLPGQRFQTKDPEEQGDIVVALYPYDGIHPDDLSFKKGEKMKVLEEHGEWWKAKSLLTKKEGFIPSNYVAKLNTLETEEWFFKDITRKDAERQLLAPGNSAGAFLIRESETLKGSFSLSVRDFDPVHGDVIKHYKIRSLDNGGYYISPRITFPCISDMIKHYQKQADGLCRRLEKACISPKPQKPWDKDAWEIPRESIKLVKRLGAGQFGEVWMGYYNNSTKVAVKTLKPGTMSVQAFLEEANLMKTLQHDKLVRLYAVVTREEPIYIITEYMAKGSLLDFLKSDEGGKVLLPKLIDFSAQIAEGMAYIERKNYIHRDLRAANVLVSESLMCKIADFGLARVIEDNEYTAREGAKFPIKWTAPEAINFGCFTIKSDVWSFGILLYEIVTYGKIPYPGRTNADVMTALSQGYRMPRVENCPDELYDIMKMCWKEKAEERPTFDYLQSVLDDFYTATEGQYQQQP
# [13] = target: Tyrosine-protein kinase Lyn (Homo sapiens) (UniProt P07948); settings: at 1 µM
# [14] = target: Tyrosine-protein kinase Lyn (Homo sapiens) (UniProt P07948); settings: at 0.1 µM; remark: listed apart in the source
# [15] = target: Tyrosine-protein kinase Lyn (Homo sapiens) (UniProt P07948); settings: at 1 µM; remark: listed apart in the source
# [16] = target: T1, Tyrosine-protein kinase Mer (Homo sapiens) (UniProt Q12866); settings: at 0.1 µM
# T1 sequence (whole entry): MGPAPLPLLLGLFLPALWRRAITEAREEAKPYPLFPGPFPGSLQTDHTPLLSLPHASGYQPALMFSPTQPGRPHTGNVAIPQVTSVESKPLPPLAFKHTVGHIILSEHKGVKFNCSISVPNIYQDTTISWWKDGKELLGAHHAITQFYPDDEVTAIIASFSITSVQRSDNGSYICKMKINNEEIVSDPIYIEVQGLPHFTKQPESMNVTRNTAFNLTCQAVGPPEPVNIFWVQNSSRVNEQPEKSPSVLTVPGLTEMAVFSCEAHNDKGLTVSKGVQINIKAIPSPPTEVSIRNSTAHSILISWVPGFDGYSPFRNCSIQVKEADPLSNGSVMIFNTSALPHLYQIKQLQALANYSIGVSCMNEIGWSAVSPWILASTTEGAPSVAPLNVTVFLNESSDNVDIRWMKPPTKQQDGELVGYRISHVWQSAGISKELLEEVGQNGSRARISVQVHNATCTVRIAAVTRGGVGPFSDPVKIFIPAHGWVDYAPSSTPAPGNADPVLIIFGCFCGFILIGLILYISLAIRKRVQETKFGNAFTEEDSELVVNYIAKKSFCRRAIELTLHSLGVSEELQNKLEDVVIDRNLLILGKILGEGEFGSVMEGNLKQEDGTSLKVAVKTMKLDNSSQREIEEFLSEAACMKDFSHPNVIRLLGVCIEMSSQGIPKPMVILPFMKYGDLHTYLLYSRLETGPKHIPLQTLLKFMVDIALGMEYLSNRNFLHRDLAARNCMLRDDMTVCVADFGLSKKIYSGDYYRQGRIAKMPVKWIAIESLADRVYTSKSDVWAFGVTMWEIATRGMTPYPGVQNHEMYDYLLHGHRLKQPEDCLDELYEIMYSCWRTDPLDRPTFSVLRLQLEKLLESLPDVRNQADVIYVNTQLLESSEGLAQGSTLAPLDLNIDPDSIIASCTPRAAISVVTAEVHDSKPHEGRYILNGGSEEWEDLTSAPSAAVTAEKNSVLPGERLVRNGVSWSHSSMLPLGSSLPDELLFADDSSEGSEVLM
# [17] = target: T1, Tyrosine-protein kinase Mer (Homo sapiens); settings: at 1 µM
# [18] = target: Hepatocyte growth factor receptor (Homo sapiens) (UniProt P08581); settings: at 0.1 µM
# Hepatocyte growth factor receptor (Homo sapiens), sequence (P08581 whole entry): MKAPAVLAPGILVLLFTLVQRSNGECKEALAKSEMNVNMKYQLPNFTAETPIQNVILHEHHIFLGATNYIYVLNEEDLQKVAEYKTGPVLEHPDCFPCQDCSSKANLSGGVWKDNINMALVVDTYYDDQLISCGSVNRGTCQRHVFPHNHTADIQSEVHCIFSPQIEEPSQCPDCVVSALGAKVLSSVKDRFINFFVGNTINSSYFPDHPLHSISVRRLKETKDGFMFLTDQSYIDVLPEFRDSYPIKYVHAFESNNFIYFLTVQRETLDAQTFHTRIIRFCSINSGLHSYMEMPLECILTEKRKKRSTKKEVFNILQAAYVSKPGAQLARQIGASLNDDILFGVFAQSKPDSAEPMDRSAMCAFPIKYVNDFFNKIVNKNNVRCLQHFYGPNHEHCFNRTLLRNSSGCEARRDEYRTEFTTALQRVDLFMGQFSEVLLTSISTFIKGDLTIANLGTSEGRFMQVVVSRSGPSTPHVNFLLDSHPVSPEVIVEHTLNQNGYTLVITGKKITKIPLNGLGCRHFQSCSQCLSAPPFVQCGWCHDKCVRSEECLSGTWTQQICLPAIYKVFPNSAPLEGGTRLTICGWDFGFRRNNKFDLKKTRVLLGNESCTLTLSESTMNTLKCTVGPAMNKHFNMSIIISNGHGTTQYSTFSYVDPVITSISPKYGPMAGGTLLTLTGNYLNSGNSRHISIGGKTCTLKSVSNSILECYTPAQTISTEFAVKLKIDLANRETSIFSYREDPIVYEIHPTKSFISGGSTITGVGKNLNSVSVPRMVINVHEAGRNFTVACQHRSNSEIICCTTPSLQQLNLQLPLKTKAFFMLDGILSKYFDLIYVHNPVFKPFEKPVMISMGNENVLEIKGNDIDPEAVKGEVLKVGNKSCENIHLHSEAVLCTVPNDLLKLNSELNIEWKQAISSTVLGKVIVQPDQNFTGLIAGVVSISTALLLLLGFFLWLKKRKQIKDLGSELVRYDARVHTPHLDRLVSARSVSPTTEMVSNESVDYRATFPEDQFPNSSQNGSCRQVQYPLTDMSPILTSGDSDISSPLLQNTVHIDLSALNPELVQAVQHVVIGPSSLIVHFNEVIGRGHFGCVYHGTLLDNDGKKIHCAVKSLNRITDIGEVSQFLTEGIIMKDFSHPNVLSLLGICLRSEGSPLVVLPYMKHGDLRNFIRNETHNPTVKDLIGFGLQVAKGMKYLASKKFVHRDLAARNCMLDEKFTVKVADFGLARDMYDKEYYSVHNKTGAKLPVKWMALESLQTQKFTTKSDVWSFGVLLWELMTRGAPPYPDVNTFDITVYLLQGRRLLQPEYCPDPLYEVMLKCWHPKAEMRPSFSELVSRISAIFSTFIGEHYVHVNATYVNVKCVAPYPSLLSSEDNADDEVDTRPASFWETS
# [19] = target: Hepatocyte growth factor receptor (Homo sapiens) (UniProt P08581); settings: at 1 µM
# [20] = target: T2, Muscle, skeletal receptor tyrosine-protein kinase (Homo sapiens) (UniProt O15146); settings: at 0.1 µM;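 note: values are mean inhibition of MuSK from the GSK PKIS kinase screening panel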
# T2 sequence (whole entry): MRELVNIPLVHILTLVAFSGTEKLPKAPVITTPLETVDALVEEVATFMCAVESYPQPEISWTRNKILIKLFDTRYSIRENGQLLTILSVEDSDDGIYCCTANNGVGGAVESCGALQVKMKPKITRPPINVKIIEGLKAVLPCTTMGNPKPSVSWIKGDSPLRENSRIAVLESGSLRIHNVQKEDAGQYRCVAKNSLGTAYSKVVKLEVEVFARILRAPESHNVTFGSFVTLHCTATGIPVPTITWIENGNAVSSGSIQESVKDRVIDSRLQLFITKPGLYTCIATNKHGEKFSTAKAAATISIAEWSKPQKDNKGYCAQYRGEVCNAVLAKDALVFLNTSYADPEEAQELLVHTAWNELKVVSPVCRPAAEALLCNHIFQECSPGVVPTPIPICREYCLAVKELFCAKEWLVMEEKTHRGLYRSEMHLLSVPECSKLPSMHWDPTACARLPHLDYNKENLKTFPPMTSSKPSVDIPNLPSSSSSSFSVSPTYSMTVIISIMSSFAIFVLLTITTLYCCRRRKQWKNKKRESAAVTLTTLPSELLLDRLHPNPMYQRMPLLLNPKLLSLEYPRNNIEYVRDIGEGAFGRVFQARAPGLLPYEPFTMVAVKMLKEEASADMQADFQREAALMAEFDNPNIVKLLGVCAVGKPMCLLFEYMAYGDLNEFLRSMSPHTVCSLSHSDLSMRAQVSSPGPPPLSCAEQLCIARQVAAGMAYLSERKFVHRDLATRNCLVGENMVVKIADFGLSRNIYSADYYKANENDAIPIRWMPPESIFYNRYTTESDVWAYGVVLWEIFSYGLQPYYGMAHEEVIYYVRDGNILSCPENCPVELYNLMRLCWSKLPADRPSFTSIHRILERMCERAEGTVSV
# Mast/stem cell growth factor receptor Kit (Homo sapiens), sequence (P10721 whole entry): as the sequence (P10721 whole entry T670I) above, with I670T counted along it
# Mast/stem cell growth factor receptor Kit (Homo sapiens), P10721 [D816V], sequence (P10721 whole entry D816V): as the sequence (P10721 whole entry T670I) above, with I670T, D816V counted along it
SMILES,inhibition [1] [%],inhibition [2] [%],inhibition [3] [%],inhibition [4] [%],inhibition [5] [%],inhibition [6] [%],inhibition [7] [%],inhibition [8] [%],inhibition [9] [%],inhibition [10] [%],inhibition [11] [%],inhibition [12] [%],inhibition [13] [%],inhibition [14] [%],inhibition [15] [%],inhibition [16] [%],inhibition [17] [%],inhibition [18] [%],inhibition [19] [%],inhibition [20] [%]
Cc1cccc(-c2n[nH]cc2-c2ccc3ncccc3n2)n1,2.16,3.77,18,-0.33,-0.51,3.48,-0.13,0.45,4.51,0.62,0.08,0.89,7.91,0.34,7.01,-0.08,0.84,2.89,-1.62,0.64
Nc1ncnc2occ(-c3ccc(NC(=O)Nc4cccc(C(F)(F)F)c4)cc3)c12,97.3,3.24,6.5,72.5,83.9,104,97.8,12.1,46.7,7.15,47.1,19.4,72.2,13.3,67.8,3.32,31.6,3.03,29,72.9
O=C1NC(=O)C(c2ccc(Cl)cc2)=C1Nc1ccc(Cl)c(C(=O)O)c1,-0.38,-3.8,-3.02,-0.88,-1.49,2.75,8.56,-0.44,0.35,-1.15,-0.2,0.02,-0.5,-2.02,-0.81,1.27,0.08,-1.14,-0.38,-1.83
CCn1c(-c2nonc2N)nc2c(N3CCCC3)nccc21,1.81,-1.12,-0.65,-1.62,-1.43,-0.78,1.06,-2.27,-0.36,0.51,-0.6,1.31,-0.07,1.13,0.52,0.24,1.56,-3.32,-1.91,1.25
COC(=O)Nc1nc2cc(Oc3ccc(NC(=O)Nc4cccc(C(=O)O)c4)cc3)ccc2[nH]1,18.8,1.22,3.73,-0.34,2.75,5.8,15.5,-2.73,-2.81,0.33,-0.52,0.39,5.81,0.48,2.9,0.61,2.01,-0.09,11.4,-0.16
CS(=O)(=O)CCNCc1ccc(-c2ccc3ncnc(Nc4ccc(OCc5ccccc5)c(Cl)c4)c3c2)o1,1.79,0.03,2.97,1.42,1.36,7.05,1.37,1.77,9.7,0.32,4.23,1.21,6.25,1.19,5.08,4.37,30.6,5.04,7.4,3.89
CC1=C(C(=O)Nc2ccc3[nH]ncc3c2)C(c2ccc3ccccc3c2)CC(=O)N1 (centres undefined),7.55,0.15,-0.63,1.53,2.53,1.45,2.17,21.1,64.3,2.82,3.95,6.74,30.8,4.2,26.2,0.87,2.79,8.81,40.3,2.08
CCn1c(-c2nonc2N)nc2ccncc21,-2.36,-0.01,-2.39,0.62,3.05,-0.14,-0.33,1.33,2.29,1.29,0.42,2.64,-1.88,1.5,-0.9,0.16,-0.52,8.81,2.41,-0.65
CS(=O)(=O)CCNCc1ccc(-c2ccc3ncnc(Nc4ccc(OCc5cccc(F)c5)c(C(F)(F)F)c4)c3c2)o1,4.6,5.18,2.67,4.9,4.53,-3.52,-0.7,1.82,3.95,3.59,3.49,6.53,6.94,3.88,4.94,1.14,0.83,7.18,3.55,3.27
O=C1NC(=O)C(N2CCc3ccccc32)=C1c1ccc(Cl)cc1,12,2.68,2.43,3.14,3.85,7,3.94,1.6,4.29,2.8,1.64,6.82,6.94,5.14,4.26,4.06,6.47,-1.68,7.33,2.09
Nc1nc(-c2ccccn2)c(-c2ccc3ncccc3n2)s1,3.6,3.62,4.08,4.81,3.16,-2.5,2.06,0.48,0.19,2.47,2.34,4.59,4.44,2.14,3.06,0.73,4.5,2.46,9.52,3.99
CCCN1CCC=C(c2ccc(Nc3nc(Nc4ccccc4C(N)=O)c4cc[nH]c4n3)c(C)c2)C1,11.6,7.12,3.39,4.53,0.85,-4.87,-3.21,4.63,7.36,79.4,93.9,2.75,6.69,-0.18,2.97,1.4,10.5,6.76,13.1,4.95
NC(=O)c1ccc(-c2nc(-c3ccccn3)c(-c3ccc4c(c3)OCO4)[nH]2)cc1,4.68,7.73,5.29,0.05,–,1.28,6.23,2.19,4.07,3.03,3.18,2.23,2.11,1.62,3.18,1.67,3.36,-4.12,9.28,2.51
Fc1cccc(COc2ccc(Nc3ncnc4sc(-c5cccs5)cc34)cc2Cl)c1,6.67,4.5,1.72,1.75,2.96,4.3,2.12,0.99,3.56,-0.03,1.68,0.57,1.59,0.13,2.6,1.5,0.96,-1.35,-0.09,-0.17
